In PubChem BioAssay (EPA / NIEHS) one finds outcome and AC50 data, which are given here for 32 compounds.

Results filed as inconclusive are left out. The source made the active and inactive calls. How the source made its calls: active means hit-call score of the fitted dose curve at least 0.9, where 1 is the maximum; inconclusive means response in the unintended direction; inactive means score below 0.9.

One assay is described as follows: Tanguay_ZF_120hpf_PE_legacy: (Legacy) Oregon State University Tanguay Lab 120 Hour Post-fertilization zebrafish Assay for Pericardial Edema (AID 2283640).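 On AC50: potency for increased incidence of pericardial edema versus DMSO baseline.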 The essentials:
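Tropical 5D wild-type zebrafish embryos were exposed statically to 120 hpf at 28C, sealed and foil-covered, in 0.64% DMSO final. Pericardial edema was scored present/absent by brightfield microscopy; dead embryos were not scored.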
For `C=CC(=O)NCNC(=O)C=C`, the call was inactive.
With `Cc1ccccc1[N+](=O)[O-]`, the outcome was inactive.
On the same count and under the same terms, the result for `NS(=O)(=O)C(F)(F)C(F)(F)C(F)(F)C(F)(F)C(F)(F)C(F)(F)C(F)(F)C(F)(F)F` reads “inactive”.
On the same count and under the same terms, with `ClC1=C(Cl)[C@]2(Cl)[C@@H]3[C@@H](Cl)[C@H]4O[C@H]4[C@@H]3C1(Cl)C2(Cl)Cl` the entry was “inactive”; with `Nn1cnnc1`, “inactive”; with `CCC(=O)O[C@H]1CC[C@H]2[C@@H]3CCC4=CC(=O)CC[C@]4(C)[C@H]3CC[C@]12C`, “inactive”.
A word on the AC50: it is the concentration giving half of the maximal activity seen. Consider `CC1=C2C[C@H]3[C@@H](CC=C4C[C@@H](O)CC[C@@]43C)[C@@H]2CC[C@]12O[C@@H]1C[C@H](C)CN[C@H]1[C@H]2C`, for which the AC50 was 20.2 µM (active).
Regarding `Cc1cc2c3c(c1)C(c1ccccc1)=N[C@@H](NC(=O)c1ccncc1)C(=O)N3CC2`, the outcome was inactive.
On the same count and under the same terms, with `Cc1cccc([N+](=O)[O-])c1` the entry was “inactive”.
With `ClC1=C(Cl)[C@]2(Cl)[C@@H]3[C@H]4C[C@H]([C@@H]5O[C@H]45)[C@@H]3[C@@]1(Cl)C2(Cl)Cl`, the AC50 was 39 µM (active).
With `Cc1ccccc1CO[C@@H]1C[C@@]2(C(C)C)CC[C@]1(C)O2`, the result was inactive.
For `CO/C=C(/C(=O)OC)c1ccccc1COc1cccc(C(F)(F)F)n1`, the AC50 is 2.43 µM (active).
Turning to `O=C(O)C(F)(F)C(F)(F)C(F)(F)C(F)(F)C(F)(F)C(F)(F)C(F)(F)C(F)(F)F`, the result was inactive.
`N#Cc1ccc(N(CC(N)=O)CC(F)(F)F)cc1C(F)(F)F`: the call was inactive.
Turning to `O=C(N[C@H]1CN2CCC1CC2)c1cc2ccoc2cn1`, the call was inactive.
Take `C=CC(N)=O`: the result was inactive.
As to `CCNc1nc(NC(C)C)nc(SC)n1`, the outcome was inactive.
In the case of `Oc1ccc(C(c2ccc(O)cc2)(C(F)(F)F)C(F)(F)F)cc1`, the AC50 was 37.7 µM (active).
Consider `CCOC(=O)C(O)(c1ccc(Cl)cc1)c1ccc(Cl)cc1`, for which the compound was classed as inactive.
For `CCC(C)c1cc([N+](=O)[O-])cc([N+](=O)[O-])c1O` (centres undefined), the outcome was inactive.
On the same count and under the same terms, with `O=NN(c1ccccc1)c1ccccc1` the entry was “inactive”.
As to `CC(C)C(=O)OCC(C)(C)C(OC(=O)C(C)C)C(C)C` (centres undefined), the AC50 was 28.8 µM (active).
With `Cc1cc(-c2ccc(N)c(C)c2)ccc1N`, the compound was classed as inactive.
Same read-out and setting: the result for `Nc1ccc(-c2ccc(N)cc2)cc1` reads “inactive”; that for `Cc1ccccc1O`, “inactive”.
With `CCOCCOC(C)=O`, the outcome was inactive.
The same measure, in the same setting: the result for `CCCCCCCCOC(=O)c1ccccc1C(=O)OCCCCCCCC` reads “inactive”; that for `Cc1ccc(O)c(C)c1`, “inactive”.
Still for that read-out and setting: with `Oc1c(Cl)c(Cl)c(Cl)c(Cl)c1Cl` the entry was “inactive”.
Consider `CN(C)CCO`, for which the outcome was inactive.
The same measure, in the same setting: with `O=C(NC(=O)c1c(F)cccc1F)Nc1cc(Cl)c(OC(F)(F)C(F)F)c(Cl)c1` the entry was “inactive”; with `CCC(C)(CC)c1cc(NC(=O)c2c(OC)cccc2OC)on1`, “inactive”.

The next assay can be described thus: Tanguay_ZF_120hpf_BRAI_legacy: (Legacy) Oregon State University Tanguay Lab 120 Hour Post-fertilization zebrafish Assay for Brain Malformation (AID 2283641). The essentials:
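Tropical 5D wild-type zebrafish embryos were exposed statically in sealed, foil-covered plates at 28C until 120 hpf, with 0.64% (vol/vol) final DMSO. Brain malformation was scored present/absent by brightfield microscopy, relative to DMSO baseline.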
With `C=CC(=O)NCNC(=O)C=C`, the compound was called inactive.
For `Cc1ccccc1[N+](=O)[O-]`, the call was inactive.
The same measure, in the same setting: the result for `NS(=O)(=O)C(F)(F)C(F)(F)C(F)(F)C(F)(F)C(F)(F)C(F)(F)C(F)(F)C(F)(F)F` reads “inactive”; that for `ClC1=C(Cl)[C@]2(Cl)[C@@H]3[C@@H](Cl)[C@H]4O[C@H]4[C@@H]3C1(Cl)C2(Cl)Cl`, “inactive”.
Regarding `Nn1cnnc1`, the call was inactive.
Still for that read-out and setting: the result for `CCC(=O)O[C@H]1CC[C@H]2[C@@H]3CCC4=CC(=O)CC[C@]4(C)[C@H]3CC[C@]12C` reads “inactive”; that for `CC1=C2C[C@H]3[C@@H](CC=C4C[C@@H](O)CC[C@@]43C)[C@@H]2CC[C@]12O[C@@H]1C[C@H](C)CN[C@H]1[C@H]2C`, “inactive”.
Same read-out and setting: the result for `Cc1cc2c3c(c1)C(c1ccccc1)=N[C@@H](NC(=O)c1ccncc1)C(=O)N3CC2` reads “inactive”.
On the same count and under the same terms, with `Cc1cccc([N+](=O)[O-])c1` the entry was “inactive”.
With `ClC1=C(Cl)[C@]2(Cl)[C@@H]3[C@H]4C[C@H]([C@@H]5O[C@H]45)[C@@H]3[C@@]1(Cl)C2(Cl)Cl`, the AC50 was 66.7 µM (active).
With `Cc1ccccc1CO[C@@H]1C[C@@]2(C(C)C)CC[C@]1(C)O2`, the compound was classed as inactive.
Consider `CO/C=C(/C(=O)OC)c1ccccc1COc1cccc(C(F)(F)F)n1`, for which the AC50 was 3.77 µM (active).
Regarding `O=C(O)C(F)(F)C(F)(F)C(F)(F)C(F)(F)C(F)(F)C(F)(F)C(F)(F)C(F)(F)F`, the compound was called inactive.
On the same count and under the same terms, the result for `N#Cc1ccc(N(CC(N)=O)CC(F)(F)F)cc1C(F)(F)F` reads “inactive”; that for `O=C(N[C@H]1CN2CCC1CC2)c1cc2ccoc2cn1`, “inactive”; that for `C=CC(N)=O`, “inactive”.
The same measure, in the same setting: with `CCNc1nc(NC(C)C)nc(SC)n1` the entry was “inactive”.
Regarding `Oc1ccc(C(c2ccc(O)cc2)(C(F)(F)F)C(F)(F)F)cc1`, the compound was called inactive.
Still for that read-out and setting: with `CCOC(=O)C(O)(c1ccc(Cl)cc1)c1ccc(Cl)cc1` the entry was “inactive”; with `CCC(C)c1cc([N+](=O)[O-])cc([N+](=O)[O-])c1O` (centres undefined), “inactive”; with `O=NN(c1ccccc1)c1ccccc1`, “inactive”.
The same measure, in the same setting: with `CC(C)C(=O)OCC(C)(C)C(OC(=O)C(C)C)C(C)C` (centres undefined) the entry was “inactive”; with `Cc1cc(-c2ccc(N)c(C)c2)ccc1N`, “inactive”.
Same read-out and setting: the result for `Nc1ccc(-c2ccc(N)cc2)cc1` reads “inactive”; that for `Cc1ccccc1O`, “inactive”; that for `CCOCCOC(C)=O`, “inactive”.
With `CCCCCCCCOC(=O)c1ccccc1C(=O)OCCCCCCCC`, the call was inactive.
For `Cc1ccc(O)c(C)c1`, the compound was classed as inactive.
On the same count and under the same terms, the result for `Oc1c(Cl)c(Cl)c(Cl)c(Cl)c1Cl` reads “inactive”; that for `CN(C)CCO`, “inactive”; that for `O=C(NC(=O)c1c(F)cccc1F)Nc1cc(Cl)c(OC(F)(F)C(F)F)c(Cl)c1`, “inactive”.
Still for that read-out and setting: the result for `CCC(C)(CC)c1cc(NC(=O)c2c(OC)cccc2OC)on1` reads “inactive”.
